Test results published in PubChem BioAssay (NCI).
The panel holds about 83,000 compounds, 20% with a hit somewhere; the sample as a whole holds those more often.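 Plates (96-well) were seeded with cells, treated with compound at one concentration, and incubated for 48 hours before percent growth was determined.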 Unmarked numbers belong to inactive results. Activity calls are given as the source filed them. Rule for the calls: active = growth percent below 10; inactive = the rest.

How the values were obtained:
Experiment in all cases: NCI-60 one-dose screen, 48 h (100 = growth as untreated, 0 = no growth, -100 = all killed)
Conditions in all cases: 10 µM
NCI-H23 lung = test system: NCI-H23 lung
NCI-H226 lung = test system: NCI-H226 lung
NCI-H322M lung = test system: NCI-H322M lung
HOP-62 NSCLC = test system: HOP-62 NSCLC
NCI-H460 lung = test system: NCI-H460 lung
NCI-H522 lung = test system: NCI-H522 lung
A549/ATCC NSCLC = test system: A549/ATCC NSCLC
786-0 renal = test system: 786-0 renal
COLO 205 colon = test system: COLO 205 colon
DU-145 prostate = test system: DU-145 prostate

SMILES	growth (NCI-H23 lung)	growth (NCI-H226 lung)	growth (NCI-H322M lung)	growth (HOP-62 NSCLC)	growth (NCI-H460 lung)	growth (NCI-H522 lung)	growth (A549/ATCC NSCLC)	growth (786-0 renal)	growth (COLO 205 colon)	growth (DU-145 prostate)
O=S(=O)(NCCCNc1nccc(-c2c(-c3ccc(F)cc3)nc3sccn23)n1)c1ccc(F)cc1	56.2%	40%	43.2%	74%	26.9%	36.4%	25.9%	59%	21%	44.6%
N=c1c2c(-c3ccccc3)c(-c3ccccc3)n(Cc3ccccc3)c2ncn1CCCO	45.7%	46.1%	34.4%	52.9%	8.17% (active)	27.8%	17.3%	48.3%	-5.84% (active)	34.5%
O=C(N/N=C\c1cc(Cl)ccc1[N+](=O)[O-])c1ccco1	98.2%	105%	126%	110%	101%	97.2%	90.7%	95.6%	139%	108%
c1ccc(CP(Cc2ccccc2)c2ccccc2)cc1	97.9%	105%	87.3%	99.4%	112%	83.1%	97%	93.5%	106%	113%
O=[N+]([O-])c1ccc(N/N=C/c2cccc3ccccc23)nc1	102%	121%	105%	110%	117%	84.8%	92.4%	99.2%	102%	124%
COc1ccc(-c2nc3sccn3c2-c2nc3c([nH]2)C(=O)c2ccccc2C3=O)cc1	95.7%	95.1%	108%	107%	91.3%	96.8%	67.5%	89.4%	102%	104%
O=C(Nc1ccccc1)Nc1cccc(-n2cc(-c3ccncc3)c(-c3ccc(O)c(Cl)c3)n2)c1	74.2%	93.8%	43.3%	77.7%	25.2%	51.4%	35.5%	38.5%	111%	71.1%
COC(=O)C1=NNC(=S)N(c2cc(C)[nH]n2)C(=O)C1	99.1%	99.7%	94.5%	115%	111%	103%	106%	96.9%	116%	107%
COc1cc(Cl)cc(-c2nn(-c3cccc(NC(=O)c4ccc(N5CCOCC5)c(C(F)(F)F)c4)c3)cc2-c2ccncc2)c1	79%	64.2%	89.6%	52.2%	29.3%	52.7%	45.5%	43.1%	52.7%	93.3%
Clc1cc2c(c(CSc3nc4ccccc4n4cccc34)c1)OCOC2	77.9%	134%	83.2%	88.2%	66.6%	59.8%	29.9%	93.4%	84.1%	106%
O=C1OCC2=C1C(c1cccc(Cl)c1)c1cc3c(cc1N2CCO)CCC3 (stereo not given)	8.79% (active)	-18.1% (active)	33%	21%	-12.7% (active)	-29.2% (active)	11.7%	18%	-47.1% (active)	-46.2% (active)
COc1ccc(-c2nc(-c3nc4ccc(Cl)cc4[nH]3)c3ccccn23)cc1	84.1%	-45.7% (active)	54.6%	-77.9% (active)	-24.1% (active)	-3.06% (active)	-37.4% (active)	-72.7% (active)	76%	25.6%
CN1c2ccccc2[C@]2(Cc3ccccc3)Cc3ccccc3N[C@H]12	91.4%	98.2%	111%	120%	111%	71.7%	109%	106%	118%	115%
N#CCCN(NC(=O)OCc1ccccc1)C(=O)OCc1ccccc1	107%	115%	109%	120%	103%	120%	106%	97.9%	119%	109%
Cc1cc(N(CCCNc2ccnc3cc(Cl)ccc23)Cc2ccc3c(c2)OCO3)nc(N2CCCCC2)n1	6.38% (active)	38.1%	-5.02% (active)	-45.1% (active)	-30.8% (active)	-43.9% (active)	-32.8% (active)	-91.5% (active)	-78.7% (active)	11.1%
Cc1cc2c(C)c3cc(C)c(N)cc3nc2cc1N	17.1%	10.1%	-12.5% (active)	3.24% (active)	-20.5% (active)	-49.4% (active)	4.93% (active)	28%	1.41% (active)	10.6%
COc1cc(-c2cc(/C=C/C(=O)c3ccc(F)c(F)c3)[nH]n2)cc(OC)c1OC	55.9%	65.6%	74.1%	78.7%	58.1%	47.4%	36.4%	80.5%	61.4%	72.9%
COc1ccc(-c2nn(-c3cccc(NC(=O)c4cccc(C(F)(F)F)c4)c3)cc2-c2ccncc2)cc1Cl	52%	52.1%	47.3%	41.9%	8.19% (active)	-20.1% (active)	19.8%	17.1%	17.3%	50.5%
CC(=O)C1CCC2C3CC(F)C4=CC(=O)CCC4(C)C3C(O)CC12C (stereo not given)	104%	85.9%	90.9%	93%	103%	85.8%	82.3%	96.3%	104%	110%
O=C(Nc1ccc(CN2CCc3nc4cc(O)c(O)cc4cc32)cc1)c1ccc(Cl)c(Cl)c1	105%	78.7%	94%	107%	102%	101%	111%	104%	99.4%	104%
CC(=O)c1cc(Cl)ccc1O	106%	98.1%	101%	107%	101%	118%	101%	104%	112%	105%
C#Cc1ccc(-n2c(/C=C/c3ccc4ccccc4c3)nc3ncccc3c2=O)cc1	67.5%	13.2%	71.9%	63%	39%	8.75% (active)	34%	54.3%	26%	60.1%
COc1ccc(OC)c2c1C(=O)CC2C (stereo not given)	102%	101%	96.5%	101%	104%	110%	103%	108%	106%	107%
O=C(c1ccc(Cl)cc1Cl)N1CCOCC1	97.3%	96.8%	101%	97%	104%	103%	98.4%	97.4%	111%	109%
COc1ccc(Nc2ncnc3c2c(SC)nn3-c2ccccc2)cc1	89.8%	85.5%	82.4%	96.7%	99.4%	61.3%	86%	93.9%	111%	101%
CCC1(C(C)C)NC(=O)NC1=O (stereo not given)	99.1%	96.4%	110%	96%	110%	101%	96.1%	97.7%	115%	104%
Oc1[nH]c2cc(Cl)ccc2c1/C=c1/ccc2c(c1)N=C(c1cc(F)cc(F)c1)N=2	28.3%	55.1%	49.1%	25.3%	6.1% (active)	-3.39% (active)	37.9%	36.7%	-0.0984% (active)	-8.59% (active)
CCOC(=O)CNC(=O)CCCCSc1ncnc2nc[nH]c12	113%	94.5%	173%	96.2%	97%	102%	109%	97.9%	111%	113%

SMILES	growth (NCI-H23 lung)	growth (NCI-H226 lung)	growth (NCI-H322M lung)	growth (HOP-62 NSCLC)	growth (NCI-H460 lung)	growth (NCI-H522 lung)	growth (A549/ATCC NSCLC)	growth (786-0 renal)	growth (COLO 205 colon)	growth (DU-145 prostate)
CN(C)c1ccc(/C=C/C=N/NC(=O)c2cc(O)c(O)c(O)c2)cc1	99.6%	101%	93.7%	103%	107%	-31.8% (active)	98%	103%	94.1%	109%
CCCN(CCC)CCC(O)c1cc2c(c3ccccc13)CCCC2 (stereo not given)	79.8%	81.1%	99.1%	79.4%	98.9%	74.2%	92.3%	84.3%	77%	106%
COc1cc(/C=C2\Oc3cc(OCC(=O)c4ccccc4)ccc3C2=O)cc(OC)c1OC	105%	104%	126%	2.36% (active)	93%	105%	118%	-45.9% (active)	146%	94.9%
CC(=O)N1N=C(c2ccc(Cl)cc2)CC1c1sc(Cl)nc1Cl (stereo not given)	87.4%	43.1%	62.9%	103%	107%	81%	78.5%	84.7%	108%	74.7%
Cc1ccc(NC(=O)Nc2cccnc2)cc1NC(=O)Nc1cccnc1	88.4%	95.3%	100%	117%	85.9%	-37.3% (active)	30.8%	94.8%	118%	98.2%
O=C(Nc1cccc(-n2cc(-c3ccncc3)c(-c3cc(O)cc(Cl)c3)n2)c1)c1ccc(N2CCOCC2)c(C(F)(F)F)c1	15.4%	94.7%	43.5%	-2.19% (active)	-26% (active)	18.8%	9.62% (active)	36.6%	80.5%	38%
COc1ccc(-c2nc3sc(C4CC4)nn3c2/C=C2/C(=O)Nc3ccc(OC)cc32)cc1	82%	63.7%	61.6%	80.9%	77.7%	63.8%	75.5%	86%	88.5%	62.3%
c1ccc(C(NC2CC3CCC2C3)c2ccccc2)cc1 (stereo not given)	105%	85.8%	101%	97.2%	105%	85.5%	95.7%	97%	103%	108%
O=C(NN1C(=O)CSC1c1ccc(Cl)cc1)c1cccnc1 (stereo not given)	86.8%	249%	98.9%	93.7%	103%	87.1%	113%	92%	110%	52.2%
COc1cc(Nc2ccnc(NCCCNc3ccnc4cc(Cl)ccc34)n2)cc(OC)c1	55.8%	87.6%	15.2%	27.4%	-4.19% (active)	-44.8% (active)	11.9%	-90.9% (active)	-92.2% (active)	34.3%
COc1ccc(-c2nc3ncccn3c2-c2nnc(-c3ccsc3C)o2)cc1	80.5%	61.6%	84.4%	23.8%	59.9%	53.6%	78.8%	90.9%	110%	88.3%
CCOCC(=O)C(C#N)c1ccc(Cl)c(Cl)c1 (stereo not given)	106%	88.8%	102%	90.9%	107%	94.4%	101%	101%	115%	113%
COc1cc(-c2cc(/C=C3\C(=O)Nc4cc(Cl)ccc43)[nH]n2)cc(OC)c1OC	69.7%	50.4%	47.5%	43.3%	34.7%	31.9%	43%	93.7%	7.07% (active)	43.8%
CNc1ncc(-c2ccc(C(F)(F)F)cc2)c(NC2CCCCCC2)n1	62.6%	70.3%	76.6%	92.6%	87.8%	57.6%	69.1%	79.4%	68.5%	91%
COc1ccc2c(c1)N(CCO)C1=C(C(=O)OC1)C2c1cc(OC)c(OC)c(OC)c1 (stereo not given)	17.4%	2.05% (active)	17%	25.6%	0.781% (active)	-36.1% (active)	13.1%	25.3%	-65.4% (active)	-30.8% (active)
COc1ccc(-c2nn(-c3cccc(NC(=O)c4cc(C(F)(F)F)cc(C(F)(F)F)c4)c3)cc2-c2ccncc2)cc1Cl	81.1%	78.3%	73.1%	88.1%	62.3%	14.8%	53.1%	81.2%	90.7%	83.7%
O=C(Nc1ccncc1)C(=O)c1cn(S(=O)(=O)c2cc(Cl)cc(Cl)c2)c2ccccc12	70.3%	74.2%	99.6%	71.7%	87.3%	40.2%	85.3%	72.5%	104%	66.5%
CC1(C)CCC(=NNC(N)=S)CC1	99.1%	110%	115%	111%	104%	97.1%	106%	113%	125%	111%
Nc1c(C(=O)Nc2ccccc2Cl)sc2nc3c(cc12)C(=O)CCC3	42.3%	75.9%	37.9%	83.3%	12.4%	32.8%	24.9%	91.1%	3.38% (active)	48.5%
COc1ccc(C(=O)/C=C/c2cc(-c3cc(OC)c(OC)c(OC)c3)n[nH]2)cc1	87.3%	53.3%	-6.79% (active)	17.6%	2.79% (active)	-0.12% (active)	34.5%	10.4%	30.5%	26.3%
COc1ccc(S(=O)(=O)Nc2c(/C=C\c3cc(OC)c(OC)c(OC)c3)ccc(OC)c2O)cc1	33.1%	12.9%	40.5%	49.1%	6.2% (active)	-47.6% (active)	15.6%	9.56% (active)	3.21% (active)	-16.7% (active)
N=C(N)c1ccc(-c2ccc(-c3ccco3)o2)cc1	94.8%	77.8%	67%	81.7%	62.8%	95%	68.7%	79.9%	-90.2% (active)	88.2%
c1ccc(CSc2nnc3c4c5c(sc4nc(-c4cccnc4)n23)CCCCCC5)cc1	54.7%	67.1%	99.7%	91.3%	19.3%	6.26% (active)	36.8%	73.6%	20.5%	56.4%
CCOC(=O)C1(CC(C)C)CCOC1=O (stereo not given)	102%	106%	104%	109%	103%	100%	94.8%	107%	115%	105%
O=C(Nc1ccc(Cl)c([N+](=O)[O-])c1)Nc1nc2ccccc2s1	64.5%	86.4%	101%	90.1%	82%	36.1%	27.2%	90.3%	108%	107%
NC(=O)SCC(=O)Nc1ccc(S(N)(=O)=O)cc1	106%	93%	121%	101%	108%	105%	103%	107%	107%	112%
CN(C)c1ccc(Cc2ccc(N(C)C)cc2Cl)c(Cl)c1	97%	89.4%	99.3%	105%	98.4%	80.1%	96.5%	112%	108%	103%
